{"source": "PubChem BioAssay AID686979", "about": "(National Center for Advancing Translational Sciences (NCATS), 2013)", "note": "In all, about 420,000 compounds went through this assay and about 50,000 (12%) were called active. Roughly 26% stayed inconclusive and do not appear here. The sample as a whole holds a higher share of actives than the screen did. A number with no mark means an inactive call. The call rests on the fitted dose curve; in most records, active means well fitted inhibition curve with a large enough effect; inconclusive means small, poorly fitted or top-dose-only effect; inactive means flat fitted curve, though single readings scatter. Where a SMILES comes first, the peptide text is derived from it. [ ]: non-standard residue; d: D form. The star is where a group is joined. ξ: configuration not given here. Cbz = O=C(OCc1ccccc1)*; ξL = CC(C)CC(N)C(=O)O; ξP = O=C(O)C1CCCN1"}
{"assay": "qHTS for Inhibitors of human tyrosyl-DNA phosphodiesterase 1 (TDP1): qHTS in cells in presence of CPT; further: nearly all actives have a fitted effect of over 55% in size; further: potency means the concentration at half of the fitted maximal effect; on activity change, negative = growth inhibition: on the % scale 0 is the no-effect control and ±100 the full control effect", "conditions": "chicken DT40 Tdp1-/-;hTDP1 cells + 20 nM CPT, ATP luminescence, 48 h; series mostly up to 46.2 µM; activity change, negative = growth inhibition: at the top concentration", "in_short": "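Chicken DT40 Tdp1-/- cells stably complemented with human TDP1 were seeded at 400 cells/well in medium containing 20 nM camptothecin, exposed to pin-transferred compounds, and grown at 37 °C for at least 48 hr. Viability was read as ATP luminescence.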"}
{"smiles": "Cc1ccc(NC(=O)CN(C)C(=O)COC(=O)c2nccnc2N)cc1", "activity change, negative = growth inhibition": "-9.42%"}
{"smiles": "CCCn1c(C(O)c2cc(OC)ccc2OC)nc2ccccc21", "note": "(stereo not given)", "activity change, negative = growth inhibition": "-8.68%"}
{"smiles": "O=C(O)c1cccc(S(=O)(=O)Nc2ccc(O)cc2Sc2nc3ccccc3s2)c1", "activity change, negative = growth inhibition": "23.1%"}
{"smiles": "Cc1ccc2oc(C(=O)N3CCN(C)C[C@@H]3C(C)C)c(C)c2c1", "activity change, negative = growth inhibition": "-28%"}
{"smiles": "CCOc1ccccc1NC(=O)CCc1nnc2ccc(NCc3ccco3)nn12", "activity change, negative = growth inhibition": "-5.44%"}
{"smiles": "CCc1ccccc1OCC(=O)Nc1ccc(C)c(S(=O)(=O)N2CCCCCC2)c1", "Potency": "14.6 µM (active)"}
{"smiles": "Cc1c(C)n(Cc2ccc(Cl)cc2)c2ccc(C(=O)NCCCN3CCOCC3)cc12", "Potency": "23.1 µM (active)"}
{"smiles": "O=C(Nc1ccccc1Cl)NC1(C(=O)N2CCOCC2)CCCCC1", "activity change, negative = growth inhibition": "-8.94%"}
{"smiles": "Cc1cc(C(=O)CSc2nc(N)cc(=O)[nH]2)c(C)n1-c1cccc(F)c1", "Potency": "7.31 µM (active)"}
{"smiles": "COc1cccc(C(=O)NCCS(=O)(=O)NCC2CCCO2)c1", "note": "(stereo not given)", "activity change, negative = growth inhibition": "1.27%"}
{"smiles": "CCOC(=O)N1CCC(N(CCOC)C(=O)Nc2ccc(C)c(C)c2)CC1", "activity change, negative = growth inhibition": "-22.5%"}
{"smiles": "CCOC(=O)C1CCN(CCC(=O)Nc2cccc(C)c2)CC1", "activity change, negative = growth inhibition": "-5.96%"}
{"smiles": "C/C(Nc1ccc2oc(=O)ccc2c1)=C1/C(=O)CC2[C@@H]1C2(C)C", "note": "(stereo not given in full)", "activity change, negative = growth inhibition": "6.03% [at 9.04 µM]"}
{"smiles": "CCCCCn1c(=O)[nH]c2cc(C(=O)Nc3cc(C)cc(C)c3)ccc2c1=O", "Potency": "4.11 µM (active)"}
{"smiles": "C=CCn1c(SCC(=O)NCCCO)nc2sc3c(c2c1=O)CCC3", "activity change, negative = growth inhibition": "11.1%"}
{"smiles": "CCOC(=O)C1CCCN(CC(=O)Nc2cc(C)c3c(=O)oc4ccccc4c3n2)C1", "note": "(stereo not given)", "activity change, negative = growth inhibition": "0.0764%"}
{"smiles": "O=C1c2cccnc2C(=O)N1Cc1cccs1", "activity change, negative = growth inhibition": "12.8%"}
{"smiles": "CCN(CC)c1ccc(/C=N/NC(=O)CNC(=O)c2cccs2)cc1", "activity change, negative = growth inhibition": "2.32%"}
{"smiles": "Cc1ccc(C)c(NC(CC(=O)c2ccccc2)C(=O)OCC(=O)c2cccs2)c1", "note": "(stereo not given)", "Potency": "18.4 µM (active)"}
{"smiles": "CCOc1ccccc1N(CC)C(=O)Nc1cn(C)c(=O)c2ccccc12", "activity change, negative = growth inhibition": "-28.1%"}
{"smiles": "CC1CCCCC12NC(=O)N(CC(=O)Nc1ccc(S(=O)(=O)Nc3ncccn3)cc1)C2=O", "note": "(stereo not given)", "activity change, negative = growth inhibition": "0.923%"}
{"smiles": "COc1cccc(/C=C/C(=O)OCC(=O)N2CCN(c3ccccc3)CC2)c1", "activity change, negative = growth inhibition": "-21.8%"}
{"smiles": "C=CCC[C@H](Cc1ccc(F)cc1)C(=O)OC[C@@H](Cc1c[nH]c2ccccc12)NC(=O)[C@H](CC=C)CC(=O)N[C@H](CO)Cc1ccccc1", "Potency": "5.8 µM (active)"}
{"smiles": "COc1ccccc1N1CCN(c2nc(C)cc(=O)[nH]2)CC1", "activity change, negative = growth inhibition": "19.5%"}
{"smiles": "Fc1ccc(-n2c(Cc3ccccc3)nnc2SCc2nc(-c3ccc(Cl)cc3)no2)cc1", "Potency": "13 µM (active)"}
{"smiles": "CCCOc1ccc(N2CC(C(=O)Nc3ccccn3)CC2=O)cc1", "note": "(stereo not given)", "activity change, negative = growth inhibition": "-0.824%"}
{"smiles": "Cc1ccc2c(C)c(C(=O)N3CCN(c4ccncc4)CC3)oc2c1C", "Potency": "23.1 µM (active)"}
{"smiles": "CCn1c(SCC(=O)NC2=NCCS2)nnc1C(C)NC(=O)c1ccccc1F", "note": "(stereo not given)", "activity change, negative = growth inhibition": "6.99%"}
{"smiles": "COc1ccc(CCNC(=O)C(=O)NCC2OCCN2S(=O)(=O)c2cccs2)cc1OC", "note": "(stereo not given)", "activity change, negative = growth inhibition": "-2.17%"}
{"smiles": "Cc1ccc(C(=O)NC(=S)NCCN2CCOCC2)cc1", "activity change, negative = growth inhibition": "-5.93%"}
{"smiles": "O=[N+]([O-])c1ccc(O)c(/C=N/Nc2ccccc2[N+](=O)[O-])c1", "Potency": "3.26 µM (active)"}
{"smiles": "COC(=O)c1ccccc1NS(=O)(=O)c1ccc2c(c1)CCCN2C(C)=O", "activity change, negative = growth inhibition": "-17%"}
{"smiles": "O=S(=O)(Cc1cc(Sc2ccccc2)nc(-c2ccccc2)n1)c1ccccc1", "Potency": "23.1 µM (active)"}
{"smiles": "CCCS(=O)(=O)N1CCN=C1SCc1cccc(F)c1", "activity change, negative = growth inhibition": "-23.1%"}
{"smiles": "CCOC(=O)N1CCN(Cc2nc3cc(NC(C)=O)ccc3n2C)CC1", "activity change, negative = growth inhibition": "-0.461%"}
{"smiles": "CC1CCN(C(=O)COC(=O)c2cc(S(=O)(=O)N3CCOCC3)ccc2Cl)CC1", "activity change, negative = growth inhibition": "15.1%"}
{"smiles": "COc1ccc(C(=O)COC(=O)c2c(C)noc2C)cc1Cl", "activity change, negative = growth inhibition": "-17.5%"}
{"smiles": "Cc1c(NC(=O)Nc2cccc([N+](=O)[O-])c2)c(=O)n(-c2ccccc2)n1C", "activity change, negative = growth inhibition": "17.6%"}
{"smiles": "CCc1ccc(N2CC(C(=O)Nc3ccc(S(=O)(=O)Nc4nccs4)cc3)CC2=O)cc1", "note": "(stereo not given)", "activity change, negative = growth inhibition": "-16%"}
{"smiles": "O=C(CCN1CCCO1)N1CCCC(N2CCN(c3cccc(C(F)(F)F)c3)CC2)C1", "note": "(stereo not given)", "activity change, negative = growth inhibition": "-2.8%"}
{"smiles": "Cc1ccccc1S(=O)(=O)NC(=O)C1(C)CCN1C(=O)Cc1ccc(Cl)cc1Cl", "note": "(stereo not given)", "activity change, negative = growth inhibition": "-20.6%"}
{"smiles": "Cc1cccc2cc(CN(Cc3cccs3)C(c3nnnn3C3CCCC3)C(C)C)c(=O)[nH]c12", "note": "(stereo not given)", "activity change, negative = growth inhibition": "-77.9%"}
{"smiles": "Cc1nc2c(OCc3ccc(Cl)cc3Cl)cccn2c1N(C)CC1CC1", "Potency": "16.4 µM (active)"}
{"smiles": "CC(=O)OCC(C)n1c(=O)c2ccccc2n1C(C)=O", "note": "(stereo not given)", "activity change, negative = growth inhibition": "-1.82%"}
{"smiles": "Cc1cccc(C(=O)OCC(=O)NCC(C)C)c1O", "activity change, negative = growth inhibition": "14.8%"}
{"smiles": "C#CCOCCOCCOCCNc1nc(N2CCOCC2)nc(N2CCN(C(=O)[C@H](Cc3ccc(O)cc3)n3cc(CCO)nn3)CC2)n1", "activity change, negative = growth inhibition": "-10%"}
{"smiles": "CSc1ccc(CNCCN2CCOCC2)cc1", "activity change, negative = growth inhibition": "-4.96%"}
{"smiles": "CC(C)CC(NC(=O)C1CCCN1C(=O)[C@@H](C)NC(=O)OCc1ccccc1)C(=O)NCC(N)=O", "note": "(stereo not given in full) (Cbz-[dA][ξP][ξL]G-NH2)", "activity change, negative = growth inhibition": "11.9%"}
{"smiles": "CS(=O)(=O)N1CCN(c2cccc(Cl)n2)CC1", "activity change, negative = growth inhibition": "8.45%"}
{"smiles": "COCCNC(=O)CSc1nc2sccc2c(=O)n1-c1ccccc1", "activity change, negative = growth inhibition": "-4.25%"}
